SMILES strings stand for the structures. Screen size: about 310,000 compounds; about 14,000 (4.5%) showed an effect of 50% or more. Effects have a minus sign here. Only a selection was taken, and strong results are over-represented in it overall.
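Note: peak tail current of the secondary pulse compared with the same well before compound.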

The target in this experiment is human ether-à-go-go-related gene (hERG) potassium channel (human, UniProt Q12809). The experiment can be described thus: primary screen, population patch clamp on CHO cells stably expressing hERG; higher = less effect of the substance.
human ether-à-go-go-related gene (hERG) potassium channel, sequence (Q12809 whole entry, looked up): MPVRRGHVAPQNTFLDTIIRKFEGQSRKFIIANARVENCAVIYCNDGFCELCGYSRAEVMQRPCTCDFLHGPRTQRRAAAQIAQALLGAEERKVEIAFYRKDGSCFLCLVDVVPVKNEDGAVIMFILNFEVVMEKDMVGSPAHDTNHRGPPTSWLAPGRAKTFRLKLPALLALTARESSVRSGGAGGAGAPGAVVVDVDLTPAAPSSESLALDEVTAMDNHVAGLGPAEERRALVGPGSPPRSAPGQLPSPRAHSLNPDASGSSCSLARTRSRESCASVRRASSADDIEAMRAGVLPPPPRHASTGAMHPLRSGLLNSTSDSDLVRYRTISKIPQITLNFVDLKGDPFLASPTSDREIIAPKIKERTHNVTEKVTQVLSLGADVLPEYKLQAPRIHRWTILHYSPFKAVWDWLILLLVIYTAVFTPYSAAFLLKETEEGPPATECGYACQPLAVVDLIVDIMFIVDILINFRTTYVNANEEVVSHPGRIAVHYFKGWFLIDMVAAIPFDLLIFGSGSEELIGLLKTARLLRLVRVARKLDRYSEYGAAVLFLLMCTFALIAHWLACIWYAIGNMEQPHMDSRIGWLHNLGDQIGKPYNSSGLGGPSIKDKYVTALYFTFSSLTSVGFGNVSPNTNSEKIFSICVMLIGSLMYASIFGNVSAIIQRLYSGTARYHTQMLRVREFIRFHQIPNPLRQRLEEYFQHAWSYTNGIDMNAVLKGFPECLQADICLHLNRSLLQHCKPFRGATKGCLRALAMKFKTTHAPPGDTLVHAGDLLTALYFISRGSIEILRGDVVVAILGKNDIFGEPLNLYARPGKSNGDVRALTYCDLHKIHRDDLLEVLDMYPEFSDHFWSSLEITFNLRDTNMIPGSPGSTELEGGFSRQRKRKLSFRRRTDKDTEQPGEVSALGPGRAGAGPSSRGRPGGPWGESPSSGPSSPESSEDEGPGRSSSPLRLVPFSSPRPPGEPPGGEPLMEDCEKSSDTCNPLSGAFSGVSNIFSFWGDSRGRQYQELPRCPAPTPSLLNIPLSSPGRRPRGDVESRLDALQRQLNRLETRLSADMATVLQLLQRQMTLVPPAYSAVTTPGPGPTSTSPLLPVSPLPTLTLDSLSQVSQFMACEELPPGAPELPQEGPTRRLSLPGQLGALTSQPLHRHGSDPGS
`COc1ccc(S(=O)(=O)Nc2ccccc2C(=O)N2CCOCC2)cc1C`: the “hERG current change (%, negative = inhibition) at 10uM” value is given as -0.937%.

Take `CC(NC(=O)CNC(=O)c1ccccc1F)c1ccc(-n2ccnc2)cc1` (stereo not drawn): the “hERG current change (%, negative = inhibition) at 10uM” value is listed as -64%.

`O=C(C1=C[C@@H](C2CC2)C[C@@H](OCc2ccc(CO)cc2)O1)N1CCN(Cc2ccc3c(c2)OCO3)CC1`: the “hERG current change (%, negative = inhibition) at 10uM” value was -51.7%.

For `O=C(O)/C=C\C(=O)Nc1ccc(N2CCN(c3cccc(Cl)c3)CC2)cc1`, the “hERG current change (%, negative = inhibition) at 10uM” value is 10.2%.

Turning to `NS(=O)(=O)c1ccc(CCNC(=O)c2cc([N+](=O)[O-])ccc2N2CCOCC2)cc1`, the “hERG current change (%, negative = inhibition) at 10uM” value is listed as -15.2%.

Take `O=Cc1sc(Nc2ccccc2)nc1Cl`: the “hERG current change (%, negative = inhibition) at 10uM” value is reported as -13.1%.

On to `Cn1nccc1C(=O)NC1CCCc2c1cnn2-c1cc(F)cc(F)c1` (stereo not drawn), for which the “hERG current change (%, negative = inhibition) at 10uM” value is listed as -45.2%.

Consider `c1c(CC2CCCC2)nnn1C[C@H]1CC[C@@H]([C@@H]2CC[C@H](Cn3cc(CC4CCCC4)nn3)O2)O1`, for which the “hERG current change (%, negative = inhibition) at 10uM” value was -57.6%.

With `O=C(N/N=C/c1ccc(Br)cc1)c1cc[n+](Cc2ccccc2)cc1.[Cl-]`, the “hERG current change (%, negative = inhibition) at 10uM” value was -10.7%.

As to `Cc1c(/C=N/NC(N)=O)c2ccccn2c1C(=O)c1ccc(F)cc1`, the “hERG current change (%, negative = inhibition) at 10uM” value came out at -5.23%.

Regarding `CC(=O)Nc1ccccc1-c1nn[nH]n1`, the “hERG current change (%, negative = inhibition) at 10uM” value is recorded as 0.73%.

Consider `COc1cccc(/C=C/C(=O)NCCc2ccc(OC)c(OC)c2)c1`, for which the “hERG current change (%, negative = inhibition) at 10uM” value worked out at -16.3%.

For `CCOc1ccccc1N(CC)C(=O)Cn1ncc2c(=O)oc3ccccc3c21`, the “hERG current change (%, negative = inhibition) at 10uM” value is given as -26.1%.

For the compound `Cc1cc(C)nc(NC2=NCCN2C(=O)NC2CCCCC2)n1`, the “hERG current change (%, negative = inhibition) at 10uM” value is given as -17.7%.

On to `CN(Cc1ccc(F)cc1)C(=O)c1cccc(S(=O)(=O)N2CCN(c3ccccc3)CC2)c1`, for which the “hERG current change (%, negative = inhibition) at 10uM” value is -19.9%.

Take `Cc1ccccc1N=CC=C1OC(C)(C)C(C)(C)O1`: the “hERG current change (%, negative = inhibition) at 10uM” value is recorded as -1.54%.

In the case of `COC(=O)c1cc(S(=O)(=O)NCC2CCN(Cc3cccc(F)c3)CC2)c[nH]1`, the “hERG current change (%, negative = inhibition) at 10uM” value was -16.7%.

`COC(=O)[C@@]1(Cc2ccc(F)cc2)[C@H]2c3cc(C(=O)N(C)C)n(CCc4ccccn4)c3C[C@H]2CN1C(=O)c1ccccc1`: the “hERG current change (%, negative = inhibition) at 10uM” value is listed as -64.8%.

For the compound `Cc1cc(C)n(-c2ccc(C(=O)OCC(=O)Nc3ccc([N+](=O)[O-])cc3)cc2)n1`, the “hERG current change (%, negative = inhibition) at 10uM” value was -10.6%.

Consider `O=C(CSc1nnc(-c2cccs2)n1-c1ccccc1)NCc1ccco1`, for which the “hERG current change (%, negative = inhibition) at 10uM” value was -73%.

For the compound `COc1ccc(CNCCCO)cc1OC`, the “hERG current change (%, negative = inhibition) at 10uM” value is listed as 4.57%.

As to `CC1(C)CC(=O)C=C(NC2=CC3OC(c4ccccc4)OCC3OC2=O)C1` (stereo not drawn), the “hERG current change (%, negative = inhibition) at 10uM” value was -0.196%.

Consider `COc1cc(NC(=O)c2c3c(nc4ccccc24)CCC3)cc(OC)c1`, for which the “hERG current change (%, negative = inhibition) at 10uM” value worked out at 11.3%.

As to `Cc1nn2c(C(F)(F)F)c3c(nc2c1-c1ccccc1)CCC3`, the “hERG current change (%, negative = inhibition) at 10uM” value is reported as 19.1%.

Consider `O=C(c1ccccc1)N1CCN(CCc2ccccn2)CC1`, for which the “hERG current change (%, negative = inhibition) at 10uM” value is given as 8.41%.

With `c1ccc2[nH]c(CN3CCCCC3)nc2c1`, the “hERG current change (%, negative = inhibition) at 10uM” value is given as 1.41%.

Turning to `O=C(NC1CCCCC1)c1ccc(CNc2ccccc2)o1`, the “hERG current change (%, negative = inhibition) at 10uM” value was -9.19%.

Consider `CCC(OC(=O)c1ccco1)C(=O)NCc1ccc(OC)cc1` (stereo not drawn), for which the “hERG current change (%, negative = inhibition) at 10uM” value is given as -8.67%.

For the compound `CCC(Sc1nc2ccccc2c(=O)n1CC1CCCO1)C(=O)NCc1cccnc1` (stereo not drawn), the “hERG current change (%, negative = inhibition) at 10uM” value is -23.5%.

Consider `O=C(CN1CCN(C(=O)COc2cccc(F)c2)CC1)Nc1ccc(Cl)c(C(F)(F)F)c1`, for which the “hERG current change (%, negative = inhibition) at 10uM” value was -60.6%.

With `CC(C)CCN(C(=O)Nc1ccc(Cl)cc1)C1CCN(C(C)C)CC1`, the “hERG current change (%, negative = inhibition) at 10uM” value is listed as -72.1%.

As for `CCN1C(=O)N[C@@H](c2cccs2)C(C(=O)OC)=C1C`, the “hERG current change (%, negative = inhibition) at 10uM” value came out at 10.2%.

On to `Cc1n[nH]c(=S)n1/N=C/c1ccc(OCc2ccc(Cl)cc2Cl)cc1`, for which the “hERG current change (%, negative = inhibition) at 10uM” value is recorded as 11.1%.

Turning to `N#CCc1c(C#N)c(N)nc(N2CCN(C=O)CC2)c1C#N`, the “hERG current change (%, negative = inhibition) at 10uM” value was -10.8%.

With `O=c1c(C(c2ccc(F)cc2)c2c(O)nc3n(c2=O)CCCS3)c(O)nc2n1CCCS2`, the “hERG current change (%, negative = inhibition) at 10uM” value is listed as 9.97%.

Turning to `CC1(C)CC(=O)C(C=NC2CCCCC2)=C(O)C1`, the “hERG current change (%, negative = inhibition) at 10uM” value is -10.2%.

Turning to `COc1cccc(CN2CCN(CCCc3ccccc3)C(CCO)C2)c1OC` (stereo not drawn), the “hERG current change (%, negative = inhibition) at 10uM” value is recorded as -48.6%.

Take `COC(=O)c1ccc2nc(C)c(C)nc2c1`: the “hERG current change (%, negative = inhibition) at 10uM” value was 15.8%.

In the case of `CC(=NCCCn1ccnc1)c1c(C)[nH]n(-c2ccc([N+](=O)[O-])cc2)c1=O`, the “hERG current change (%, negative = inhibition) at 10uM” value is reported as -69.3%.

On to `COc1ccc(CCC(=O)N(C)CC(=O)Nc2ccc(Cl)c(C(F)(F)F)c2)cc1`, for which the “hERG current change (%, negative = inhibition) at 10uM” value is 22.2%.

Consider `Cc1cccc(NC(=O)C(Cc2ccccc2)n2cccc2)c1` (stereo not drawn), for which the “hERG current change (%, negative = inhibition) at 10uM” value was -51.2%.

For `COc1ccc(-c2nn(CCC#N)cc2C(=O)NCc2ccccc2)cc1OC`, the “hERG current change (%, negative = inhibition) at 10uM” value is reported as -42.3%.

As for `CC1(C)CC(=O)C=C(c2ccc3[nH]ccc3c2)C1`, the “hERG current change (%, negative = inhibition) at 10uM” value is 1.61%.

Regarding `CN1CCCN(C(=O)c2ccc(Cl)cc2)CC1`, the “hERG current change (%, negative = inhibition) at 10uM” value is 5.68%.

Regarding `COC(=O)c1ccc(-c2nc(CN3CCCN(C(=O)c4ccco4)CC3)c(C)o2)cc1`, the “hERG current change (%, negative = inhibition) at 10uM” value was determined as -41.4%.

(Values after paper PMC4336329 (PLoS ONE, 2015).)
